Compound activity (PubChem BioAssay)
Plk1 PBD FP = blocks phosphopeptide binding to human Plk1 polo box domain | P53350 | inhibition, %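 (tested at about 20 µM)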 | Plk1 PBD phosphopeptide binding, fluorescence polarization | 0.13% of 97,000 active; in the data active = inhibition above about 34%, passing the limit was not always enough
Target sequence (P53350 whole entry, looked up, the tested form may be a part): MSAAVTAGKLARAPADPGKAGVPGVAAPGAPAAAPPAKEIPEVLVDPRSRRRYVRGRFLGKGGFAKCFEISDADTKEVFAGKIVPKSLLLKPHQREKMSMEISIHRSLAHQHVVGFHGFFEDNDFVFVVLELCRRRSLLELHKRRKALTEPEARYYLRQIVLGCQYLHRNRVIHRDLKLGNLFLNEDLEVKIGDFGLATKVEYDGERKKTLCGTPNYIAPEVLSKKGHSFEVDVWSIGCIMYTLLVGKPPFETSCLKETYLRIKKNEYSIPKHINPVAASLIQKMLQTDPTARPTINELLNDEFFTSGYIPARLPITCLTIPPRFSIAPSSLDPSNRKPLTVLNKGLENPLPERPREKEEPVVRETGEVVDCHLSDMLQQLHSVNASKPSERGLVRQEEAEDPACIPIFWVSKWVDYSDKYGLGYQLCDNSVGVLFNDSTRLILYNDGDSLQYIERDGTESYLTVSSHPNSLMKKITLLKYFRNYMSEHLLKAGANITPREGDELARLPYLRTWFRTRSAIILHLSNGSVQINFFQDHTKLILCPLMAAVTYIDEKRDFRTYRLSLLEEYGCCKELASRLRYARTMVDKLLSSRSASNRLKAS
PKA kinase inh = PKA (human) kinase inhibition; P17612; PKA Kemptide phosphorylation, Kinase-Glo ATP luminescence; inhibition, % at 6 µM; 0.1% of 65,000 active;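 active = inhibition above the screen-wide mean inhibition plus 3 SD, cut at about 21% in these data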
ROCK2 blocker = blocks human Rho kinase 2 activity; O75116; purified ROCK2, Kinase-Glo ATP depletion luminescence; inhibition, % at 6 µM; 0.35% of 60,000 active; AID 604;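 active = inhibition above the screen-wide mean inhibition plus 3 SD, cut at about 18% in these data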;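 also: plate controls were DMSO wells for no effect and Y-27632 control wells after no-enzyme background subtraction for full effect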
JNK3 inh = blocks human JNK3 kinase activity; P53779; purified JNK3 kinase activity, HTS; inhibition, % at 8 µM; 0.61% of 60,000 active; in the data active = inhibition above about 17%;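 also: 0% = DMSO and 100% = reference inhibitor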
FAK inh = inhibitors of human focal adhesion kinase | biochemical FAK kinase activity assay | inhibition, %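 (tested at 7 µM)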 | 0.84% of 97,000 active | AID 727; in the data active = inhibition above about 19%;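 also: 0% = DMSO and 100% = reference compound high control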
PLK1 inh = inhibitors of human PLK1 kinase. P53350. recombinant PLK1 kinase, TR-FRET peptide phosphorylation. inhibition, % at 10 µM. 0.53% of 97,000 active;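 active = inhibition of 50% or more in the single-concentration screen; inactive = inhibition below 50%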;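 also: 0% = DMSO max control and 100% = H-89 dihydrochloride min control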
An asterisk follows results filed as active; . = no result given. Rows were chosen to be rich in hits. Some 1.5% of all compounds tested hit in one or more screens of this group.

SMILES	Plk1 PBD FP	PKA kinase inh	ROCK2 blocker	JNK3 inh	FAK inh	PLK1 inh
CS(=O)(=O)NCCSc1nnnn1-c1ccccc1	6	-1	0	0	-1	-5
Cc1nc2ccc(NC(=O)C3CCN(S(=O)(=O)c4cccs4)CC3)cc2s1	14	0	-3	-5	3	53*
COc1ccc(C(C)=O)c2c(O)cccc12	8	9	4	-4	4	-5
CC1(C)Cc2c(c(-c3ccco3)nc3n[nH]c(N)c23)CO1	-10	31*	2	-3	11	52*
COc1cccc(C2C=C(c3ccc(Br)s3)Nc3ncnn32)c1OC (stereo not given)	.	-2	1	3	.	.
CCOC(=O)c1c2c(n(C)c1COC)C(=O)C(=O)c1ccc(Br)cc1-2	12	.	.	.	52*	-8
CCc1nnc(NC(=O)CSc2nnc(-c3c[nH]c4ccccc34)n2CC)s1	15	11	5	7	-3	-8
Cc1nc2c3c(-c4ccccc4)nc(N4CCOCC4)nc3nn2c(C)c1CCC(=O)O	.	16	8	-5	.	.
CC(C)CC(=O)Nc1nnn(C)n1	-9	2	10	6	-3	-1
CCCCc1c(C)nc(N)[nH]c1=O	32	7	18*	2	-5	-12
COc1ccccc1-n1c(SCC(N)=O)nnc1-c1ccccc1	5	10	7	-1	7	-11
CC(Sc1nnc(-c2cccs2)n1-c1ccccc1)C(=O)NCc1ccc2c(c1)OCO2 (stereo not given)	15	.	.	.	-2	-4
O=c1c2ccccc2nc2n1CCCCC2	-12	13	7	5	-5	-4
Cc1nnc(C)n1N1C(=O)c2cccc3cccc(c23)C1=O	19	6	3	-7	-4	-3
COc1cc2c(cc1OC)C1=C(C#N)CCC(=O)N1CC2	0	5	6	-1	3	-12
O=C(c1ccccc1)c1nc[nH]c1C(=O)Nc1ccccn1	17	4	10	18*	-5	1
O=c1cc(CN2CCN(C/C=C/c3ccccc3)CC2)c2cc(O)ccc2o1	-18	-8	-8	1	4	-7
OC1CCCN(Cc2ccc3ccc4cccc5ccc2c3c45)C1 (stereo not given)	-24	.	.	.	8	-3
COCc1nnc(NC(=O)CSCc2ccccc2)s1	9	.	.	.	8	-1
CCOc1ccc(NC(=O)c2cn(-c3ccc(OCC)cc3)c(=O)c3cc(OC)c(OC)cc23)cc1	-12	.	.	.	4	-12
Cn1c(SCC(=O)NCc2ccco2)nnc1-c1c[nH]c2ccccc12	-15	5	5	0	-2	65*
O=C(COC(=O)c1ccccc1F)c1ccc(-n2nncc2-c2ccco2)cc1	13	5	4	-5	-2	-10
O=C(CCn1cnc2ccccc2c1=O)Nc1ccc(S(=O)(=O)N2CCCCC2)cc1	-16	7	7	20*	-2	-7
N#Cc1c(/N=C/c2ccc(Br)s2)sc2c1CCC2	-18	.	.	.	1	-12
CSc1nnc(COc2ccc(C)cc2)n1N	-4	.	.	.	37*	-17
SMILES	Plk1 PBD FP	PKA kinase inh	ROCK2 blocker	JNK3 inh	FAK inh	PLK1 inh
CCc1cc(=O)oc2cc(C)cc(OC(=O)c3ccco3)c12	1	10	8	20*	1	-2
c1nc(N2CCOCC2)c2[nH]cnc2n1	1	15	26*	-6	7	63*
COc1ccc(C2SCCN2S(=O)(=O)c2ccc(F)cc2)cc1OC (stereo not given)	-4	-1	-3	-3	-5	0
Clc1ccc(OCCN2CCN(c3ncnc4sccc34)CC2)cc1	.	36*	10	-2	.	.
CCOC(=O)C1=C(c2ccccc2)N=C2SCC(=O)N2C1c1cccc(OC)c1 (stereo not given)	-10	.	.	.	0	-6
CCn1c(SCc2nc3sc(C(=O)O)c(C)c3c(=O)[nH]2)nc2ccccc21	-45	.	.	.	-5	56*
Cc1cc(O)c(C(C)C)cc1NC(=O)Cn1nc(C)c2ccccc2c1=O	.	-2	-3	0	.	.
CCn1c(C(C)NC(C)=O)nc2ccccc21 (stereo not given)	29	6	2	31*	7	-19
N#Cc1c(/N=C/c2cccs2)sc2c1CCCCC2	24	6	25*	0	0	-8
Cc1nn(-c2ccccc2)c2c1C(O)n1c(nc3ccccc31)S2 (stereo not given)	.	9	1	19*	.	.
CNC(=O)c1ccccc1S(=O)(=O)c1ccccc1C#N	3	.	.	.	3	-8
O=C(NCc1ccc2c(c1)OCO2)c1ccc2snnc2c1	10	6	38*	6	1	-5
CCn1nnnc1SCC(=O)Nc1ccc(OCc2ccccc2)cc1	-11	-1	-6	7	0	-8
CCCSc1nnc(-c2c[nH]c3ccccc23)n1C	4	2	-1	-1	3	64*
Cc1nn(Cc2ccc(C(=O)Nc3ccc(Br)c4cccnc34)o2)c(C)c1Br	18	.	.	.	-2	-15
Cc1sc2nc(CN(C(=O)NC3CCCCC3)C3CCCC3)[nH]c(=O)c2c1C	-21	.	.	.	0	-13
CCC(=O)N1CCN(c2ccc(Cl)cc2NC(=O)Cc2ccc(Cl)cc2)CC1	-5	.	.	.	0	3
COCc1cc(C)nc(SCC(=O)Nc2cc3c(cc2C#N)OCO3)c1C#N	1	12	6	22*	-5	-8
Cc1cc2cc(CNC(=O)Nc3cccc(Cl)c3)ccc2n1C	-27	.	.	.	5	-30
CN1C(=O)c2cccc(NC(=O)CCc3ccccc3)c2C1=O	-17	-8	1	4	6	-7
CCOC(=O)c1cnc2ccc(Cl)cc2c1N1CCN(C)CC1	-11	4	5	32*	12	-14
O=C(Nc1ccc(-c2nc3cccnc3s2)cc1)c1ccco1	.	7	4	23*	.	.
CC1=NN(/C(=N\c2nnc(C)s2)Nc2ccc(C)cc2)[C@H](c2ccc(C)cc2)S1	-8	.	.	.	21*	-5
CC1(c2ccc3noc(-c4ccc(F)cc4)c3c2)OCCO1	-3	.	.	.	1	-33
O=C(CSCc1ccccc1)Nc1nccs1	9	3	3	-1	0	2
SMILES	Plk1 PBD FP	PKA kinase inh	ROCK2 blocker	JNK3 inh	FAK inh	PLK1 inh
COc1cc2c(cc1OC)C1=C(C#N)CC/C(=N\S(=O)(=O)c3ccccc3)N1CC2	-13	10	4	5	-5	61*
CCOC(=O)c1c(NC(=O)CSc2nnc3c(n2)[nH]c2ccccc23)sc2c1CCN(C)C2	-21	.	.	.	20*	1
COc1ccc(-c2nnc(-c3ccc(Br)o3)o2)cc1OC	19	3	6	25*	-4	-16
O=C(CSc1nnc(CNc2ccc(Cl)cc2)o1)Nc1nc2ccccc2s1	-8	-4	3	-3	-1	56*
CCOC(=O)C1=C(CSc2nc(-c3ccncc3)ccc2C#N)OC(N)=C(C#N)C1c1cccnc1 (stereo not given)	.	5	21*	-7	.	.
Cc1cccc2cc(=O)[nH]c(C)c12	-9	8	18*	4	-3	-12
